Shown is part of a subset that was picked to be rich in hits.
Shiga toxin inh: Shiga toxin inhibition; Vero cells, Shiga toxin protein synthesis inhibition reporter; inhibition, % at 38.7 µM; 9.2% of 290,000 active; in the data active means inhibition mostly above about 28%, no sharp cut-off; inactive means mostly below about 43%; further: 0% is about no effect
CHX counter: counter-screen for Shiga toxin inhibitors: cycloheximide protein synthesis inhibition; cell reporter, cycloheximide protein synthesis inhibition counterscreen; max response, %; 12% of 300,000 active; AID 2314; in the data active means max response mostly above about 13%, no sharp cut-off; inactive means mostly below about 14%; further: read at 38.3 µM for the half of the compounds with a filed dose; 0% is about no effect
AMA1 RON2 block: disrupts binding of P. falciparum AMA1 to RON2. AlphaScreen AMA1-biotinylated RON2 peptide binding. AID 720542. 0.2% of 360,000 active. Potency, µM (top dose mostly 58.2 µM), without a hit: at the top dose activity change, negative = inhibition, hits mostly inhibitors; active means well fitted inhibition curve with a large enough effect; inconclusive means small, poorly fitted or top-dose-only effect; inactive means no such curve, though single readings can be large or run the other way;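 further: potency means the concentration at half of the fitted maximal effect; 0% = vehicle wells and -100% = peptide control; nearly all actives have a fitted effect of over 45% in size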
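AMA1 (3D7) with his tag at 25 nM final met compounds first, then biotinylated RON2 peptide at 25 nM; detection used donor plus acceptor beads, 10 µg/mL apiece, read by AlphaScreen after 30 min at room temperature.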
Lassa entry inh: blocks Lassa virus binding to or entry into cells. Lassa virus pseudotype entry inhibition, cell reporter. 1.2% of 300,000 active. Potency, µM (titrated, usually from 37.9 µM), without a hit: top-dose activity change, negative = inhibition, actives largely listed as inhibitors; calls by dose curve; tested in HEK293 cells; further: potency means the concentration at half of the fitted maximal effect; on the % scale 0 is the no-effect control and ±100 the full control effect; nearly all actives have a fitted effect of over 50% in size
Marburg entry inh: blocks Marburg virus binding to or entry into cells; Marburg virus pseudotyped entry inhibition, cell reporter; Potency, µM (doses to about 37.8 µM), inactives show at the highest dose activity change, negative = inhibition, most hits filed as inhibitors; 1.8% of 300,000 active; calls by dose curve; tested in HEK293 cells; further: potency means the concentration at half of the fitted maximal effect; on the % scale 0 is the no-effect control and ±100 the full control effect
The depositor's hits bear a star; u = inconclusive; x = no result given; + = active, no number; [ ] = dose if it differs, or a comment.

SMILES	Shiga toxin inh	CHX counter	AMA1 RON2 block	Lassa entry inh	Marburg entry inh
O=C(CC(Nc1ccc(Cl)cc1Cl)C(=O)O)c1ccccc1 (stereo unspecified)	155*	65*	-1%	x	x
CCOC(=O)c1cn2nc(Oc3ccc(OC)cc3)ccc2n1	27	9	-8%	x	x
CCC(C)(C)C1CCC2(CC1)NC(=O)N(CC(=O)N(C)CC(=O)Nc1ccccc1C(F)(F)F)C2=O (stereo unspecified)	53*	58*	-4%	-10%	0%
O=C(CSCc1ccccc1)Nc1ccccc1C(=O)Nc1ccc(C(=O)O)cc1	24	13*	-12%	1%	-5%[46.1 µM]
COc1ccc(Nc2ncc3c(n2)CC(c2ccc(C)cc2)CC3=O)cc1 (stereo unspecified)	-6	2	7%	0.23µM*	u
O=C(COc1ccccc1-c1ccccc1)N/N=C/c1ccc2ccccc2c1	-1	-1	8%	1.8µM*	u
CCc1cccc(C)c1NC(=O)C1CCCN1C(=O)NCc1ccccc1 (stereo unspecified)	-5	-2	-9%	u	-11%[46.1 µM]
Oc1ccccc1/C=N/Nc1ccccc1	197*	48*	-15%	u	u
Cc1ccc(NC(=O)COC(=O)c2ccc([N+](=O)[O-])s2)c(C)c1	-14	-1	-12%	-1%	14%
COC(=O)c1cccc(NC(=O)Cc2ccsc2)c1	19	12	11%	x	x
Cc1cccc(Nc2ccc(NCc3ccccc3)nn2)c1	87*	31*	3%	x	x
O=C(N/N=C/c1c(O)n(Cc2ccco2)c(=O)[nH]c1=O)c1ccccc1	80	34*	14%	x	x
Cc1ccc(N2Cc3ccccc3C2=O)cc1	24	25*	2%	x	x
Cc1nc(NC(=O)CSc2ccccc2N)sc1C	14	25*	10%	u	u
CCOC(=O)c1c(-c2ccc(C)cc2)csc1NC(=O)C1CCCO1 (stereo unspecified)	14	6	-15%	u	u
COc1cccc(CN2CCN(Cc3cccc(F)c3)CC2)c1	-4	-1	16µM*	x	x
Cc1nc2nc(CNC(=O)c3cccc(F)c3)nn2c(C)c1CCC(=O)Nc1cccc(Cl)c1	x	x	x	u	9%[46.1 µM]
O=C(OCC1CC(c2ccccn2)=NO1)c1ccc(Br)cc1 (stereo unspecified)	41	56*	-5%	u	-1%
CCOc1ccc(/C=C2/Sc3ccc(C(=O)N4CCN(C(=O)c5ccco5)CC4)cc3N(C)C2=O)cc1OC	-6	0	x	x	x
Cn1ccsc1=NC(=O)c1ccccc1OC(F)F	-22	9	-3%	5%[46.1 µM]	19%[46.1 µM]
O=C(/C=C\c1ccc(-c2ccccc2)o1)c1ccccc1	110*	42*	u	u	u
Cc1onc(-c2ccccc2)c1C(=O)OCC(=O)NCc1ccc(F)cc1	-8	5	14%	-5%	10%[46.1 µM]
COc1ccc(-c2ccc(-c3noc(-c4ccco4)n3)c(OC)n2)cc1	51*	23*	0%	14%	u
Cc1ccccc1NC(=O)c1ccc2nc(N3CCOCC3)sc2c1	38*	28*	0%	x	x
Fc1ccc(OCc2cc(-c3ccccc3)no2)cc1	90*	69*	54%	x	x
SMILES	Shiga toxin inh	CHX counter	AMA1 RON2 block	Lassa entry inh	Marburg entry inh
COc1ccc(CNC(=O)COC(=O)c2cccs2)cc1	47*	27*	6%	13%	-13%[46.1 µM]
Cc1ccc2c(c1)c1nc3ccccc3nc1n2CCN1CCOCC1	6	11*	-3%	u	-22%
COc1ccc(CNC(=O)C(=O)NCC(c2cccs2)S(=O)(=O)c2cccs2)cc1 (stereo unspecified)	x	x	x	-18%[46.1 µM]	x
COc1ccc(N=Cc2c(O)ccc3ccccc23)cc1	25	12	14%	u	u
CC1(C(=O)NCC(F)(F)F)CCN1C(=O)Cc1ccc(-c2ccccc2)cc1 (stereo unspecified)	x	x	2%	x	x
Cc1nn(-c2ccccc2)c(/N=C/c2ccccc2O)c1-c1ccccc1	+	80*	-26%	u	u
O=c1[nH]nc(-c2ccc(F)cc2)cc1Cc1ccc(F)cc1	9	-2	9%	x	x
N[C@@H](Cc1cnc[nH]1)C(=O)Nc1ccc2ccccc2c1	x	x	85%	x	x
O=C(Nc1ccc(F)c(Cl)c1)c1cc(C2CCCN(S(=O)(=O)c3cccc4cccnc34)C2)on1 (stereo unspecified)	x	x	-4%	x	x
CCOCC(=O)Nc1c(C(=O)Nc2ccc3c(c2)OCO3)oc2ccccc12	22	12	15%	0%[46.1 µM]	u
S=C(c1cn(CCOc2ccccc2)c2ccccc12)N1CCCC1	20	5	-22%	-23%	u
CCC(C)COC(=O)C(C#N)c1nc2ccccc2nc1N1CCCCC1 (stereo unspecified)	-22	-3	10%	-2%	-21%
CCN(CC)S(=O)(=O)c1ccc2c(c1)nc(CCC(=O)O)n2CC	-5	-1	1%	10%	1%[14.2 µM]
COc1ccccc1CNc1nccn(-c2ccccc2)c1=O	x	x	x	28%[46.1 µM]	x
CC(C)Nc1oc(-c2cccc3ccccc23)nc1C#N	84*	30*	-6%	10%	-2%
COc1ccccc1NS(=O)(=O)c1cccc(C(=O)OCc2nc3ccccc3s2)c1	76*	49*	2%	u	27%
Nc1nonc1C(=O)NCCNC(=O)c1cccs1	-13	-1	5%	0%	-5%
O=C(Oc1ccc2ccccc2c1)c1cncc(Br)c1	-13	2	-24%	0%	u
CCn1cc(CNC(=O)/C=C/c2cnn(C)c2)c(C)n1	14	-1	-8%	u	5%
O=C(Nc1ccc2c(c1)OCO2)c1ccc(Cl)nc1	65	17	-6%	-1%	19%
COc1ccc(-c2noc(CCC(=O)NCc3ccco3)n2)cc1	5	17*	-3%	x	x
O=C(O)c1ccc(/C=C/C(=O)c2ccc3c(c2)OCCCO3)cc1	92*	105*	10%	u	u
CC(C)C(=O)N1CCN(c2nc3ccc(Cl)cc3s2)CC1	62*	36*	-9%	x	x
CCOC(=O)c1ccc(Nc2cc(C)nc(N3CCOCC3)n2)cc1	-22	-7	-15%	-24%	u
CCNC(=O)NC(=O)C(C)Sc1nnc(COc2ccccc2Cl)o1 (stereo unspecified)	28	15*	-3%	u	18%
SMILES	Shiga toxin inh	CHX counter	AMA1 RON2 block	Lassa entry inh	Marburg entry inh
CCCC(C)NC(=O)c1ccc2[nH]c3c(c2c1)CC(C)CC3 (stereo unspecified)	49	28*	-3%	-29%	-16%
CCOC(=O)c1ccc(NC(=O)Cn2nc(C)c3nn(-c4ccc(Cl)cc4)c(C)c3c2=O)cc1	x	x	x	-24%[46.1 µM]	x
CC(=O)/C=C/c1ccccc1	x	x	8%	x	x
O=C(Nc1ccc2c(c1)OCO2)c1ccncc1	18	15	-1%	6%	0%[46.1 µM]
COc1ccccc1CCNC(=O)c1csc2c1CCCC2	38*	13	-16%	u	u
CCCC(=O)Nc1nc2ccc(OCC)cc2s1	73*	46*	0%	u	u
COc1ccc(Cn2c(-c3ccc(C)cc3)c[n+]3ccccc23)cc1	21	10	1%	6.3µM*	u
CC(C)CC(NC(=O)c1ccco1)C(=O)Nc1ccc2c(c1)OCCO2 (stereo unspecified)	84*	72*	-1%	x	-3%
